Source: PubChem BioAssay AID602393 (Broad Institute, 2012)
Out of some 350,000 compounds screened, about 7,000 (2%) were called active. Rule as the data show it: active = activation above about 40%; inconclusive = no clear call, values can overlap the other calls; inactive = below that. What follows is part of a selection rich in actives, with near analogues and random picks from the rest.

Assay: Bmi1 luciferase reporter increase in mESCs, primary screen, esBAF inhibitor project, mouse ES cells, Bmi1 luciferase knock-in, single point (AID 602393);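 also: 0% = median of the plate's neutral control wells and 100% = double that signal; a rise in the Bmi1 reporter signal indicates esBAF inhibition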
Details: 24 h, at 12.5 µM, stronger effect = higher value, 100% = twice the neutral-well signal

Reporter increase, active:
COc1ccc(/C=C2\CCc3ccccc3C2=O)c(OC)c1OC 35.7%, CN(C(=O)COC(=O)c1cc(=O)[nH]c2ccccc12)C1CCCCC1 59.3%, CS(=O)(=O)Nc1ccc(C2=NN(S(C)(=O)=O)C(c3cccs3)C2)cc1 (stereo not drawn) 58.2%, Nc1ccc(N=Nc2ccccc2Cl)c(N)n1 76%, Nc1c(C(=O)Nc2ccc3c(c2)OCCO3)nnn1Cc1ccccc1 62.1%, CCS(=O)(=O)n1nc(-c2ccccc2)nc1SCc1ccccc1 45.9%, Brc1ccccc1/C=N/Nc1nc2ccccc2o1 66.2%, CC(C)c1ccc(C(=O)NCCCc2ccccc2)cc1 55.1%, Cc1ccc(C)c(NC2=NCC(=O)N2c2ccc3c(c2)OCCO3)c1 47.5%, O=C(NCCCn1ccnc1)c1cc(-c2ccccc2)on1 47.2%, O=C(Nc1cccc(F)c1)NC1CCCCCCC1 59.1%, COc1ccc(OCc2cc(C(=O)NCC3(C)COC3)no2)c(Cl)c1 42.9%

Reporter increase, inactive:
C[C@H](CO)N1C[C@H](C)[C@H](CN(C)Cc2ccc(C(F)(F)F)cc2)Oc2c(NC(=O)C3CCOCC3)cccc2C1=O -0.743%, Cn1c(CCN2CCCC2)nc2cc(NS(=O)(=O)c3ccccc3)ccc21 1.19%, Cc1ccc(S(=O)(=O)N(C)C[C@@H]2OCCCC[C@@H](C)Oc3ccc(NC(=O)Nc4ccc(C(F)(F)F)cc4)cc3C(=O)N([C@@H](C)CO)C[C@@H]2C)cc1 1.3%, Cc1c(CCC(=O)O)c(=O)oc2cc(OCc3ccc(Br)cc3)ccc12 14.3%, CC1CCN(Cc2nc3c(c(=O)n(C)c(=O)n3C)n2CCc2ccccc2)CC1 -5.75%, CN1[C@@H]2CN(C(=O)c3ccc(F)cc3)c3ccccc3[C@@H]2[C@@H]1CO 2.63%, CCCNC(=O)N(C)C[C@H]1Oc2ncc(C#C[C@@H](C)O)cc2C(=O)N([C@@H](C)CO)C[C@@H]1C -6.34%, O=C(NCc1cn2ccsc2n1)Nc1cccc(Cl)c1 28.5%, C[C@H](CO)N1C[C@H](C)[C@@H](CN(C)Cc2ccccn2)Oc2ncc(C3=CCCC3)cc2C1=O -4.21%, CCNC(=O)[C@H]1[C@H](CO)[C@H]2Cn3c(ccc(/C=C/c4ccccc4)c3=O)[C@@H]1N2C(=O)C1CCC1 0.423%, CCCN(C)C[C@@H]1Oc2cc(-c3ccc(C)cc3)ccc2S(=O)(=O)N([C@@H](C)CO)C[C@H]1C -1.82%, CC1CCN(C2=NC(=O)/C(=C/c3ccc(O)cc3)S2)CC1 24.8%, CC(OC(=O)/C=C/c1ccccc1)C(=O)Nc1ccc(C(N)=O)cc1 (stereo not drawn) -2.08%, C/C=C/c1ccc([C@@H]2[C@H](CO)N(C(C)=O)[C@H]2CN(CC)C(=O)CN(C)C)cc1 -4.39%, Cc1ccc(Nc2nc(C)cc(C)c2C(N)=O)cc1 -0.241%, O=C(Cc1ccncc1)N[C@H]1CC[C@H](CCn2cc(-c3ccccc3F)nn2)O[C@@H]1CO 12.7%, COc1ccc(-c2cc(C(=O)N3CCN(c4ccc(F)cc4)CC3)no2)cc1 5.86%, CC1CCN(C(=O)c2ccc3c(=O)n4c(nc3c2)CCCCC4)CC1 10.6%, COc1ccc(S(=O)(=O)N(C)C[C@H]2Oc3ccc(NC(=O)Nc4c(C)noc4C)cc3C(=O)N([C@@H](C)CO)C[C@@H]2C)cc1 -2.46%, Cc1ccc(S(=O)(=O)N[C@@H]2CC[C@@H](CCn3cc(C(C)C)nn3)O[C@H]2CO)cc1 -3.18%, O=C(Cc1ccccc1)N1C[C@@H]2[C@H](c3ccccc31)[C@@H](CO)N2C(=O)Nc1ccc(F)cc1 -2.51%, COc1cc2[nH]c(O)c(C=O)c2cc1OC 3.41%, O=C(CN1CCCSc2ccccc21)N1CCN(S(=O)(=O)c2cccc(F)c2)CC1 2.16%, O=C(C[C@H]1C=C[C@H](NC(=O)C2CCOCC2)[C@@H](CO)O1)NCC1CC1 -1.58%, CCNC(=O)C[C@@H]1CC[C@H](NC(=O)C2CCC2)[C@@H](CO)O1 4.25%, NS(=O)(=O)c1ccc(CCNC(=O)c2ccc(Cl)cc2[N+](=O)[O-])cc1 0.338%, CCCNC(=O)N1C[C@H](O)COC[C@H]2O[C@@H](CC(=O)NCc3ccncn3)CC[C@@H]21 -2.02%, CN1C(=O)c2cc(NC(=O)Nc3ccccc3F)ccc2OC[C@H]2O[C@@H](CC(=O)Nc3cccc(Cl)c3)CC[C@@H]21 20.4%, COc1ccc(N2C(=O)CN=C2Nc2cccc(C)c2C)cc1OC -1.36%, C[C@@H]1CN([C@@H](C)CO)S(=O)(=O)c2ccc(C#C[C@@H](C)O)cc2O[C@@H]1CN(C)C(=O)Cc1ccccn1 1.02%, Cc1cccc(CN(C)C[C@@H]2OCc3cn(nn3)CCCC(=O)N([C@@H](C)CO)C[C@H]2C)c1 -0.643%, O=C(NCCCc1ccccc1)c1cc(COc2c(F)cccc2F)on1 17.5%, Cc1ccc(S(=O)(=O)NCC[C@@H]2CC[C@H](NC(=O)c3ccccn3)[C@H](CO)O2)cc1 1.61%, CO[C@@H]1CN(C)C(=O)c2cc(NC(=O)C3CCC3)ccc2OC[C@H](C)N(C(=O)CN(C)C)C[C@@H]1C -3.99%, CC(NC(=O)COc1cccnc1[N+](=O)[O-])c1ccc(Cl)cc1Cl (stereo not drawn) 0.51%, C[C@@H]1CN([C@H](C)CO)C(=O)c2c(c3ccccc3n2C)-c2ccccc2CO[C@H]1CN(C)C(=O)c1ccncc1 1.87%, O=C(CSc1nc2ccccc2c(=O)n1-c1ccccc1F)N1CCOCC1 -4.38%, O=C(C[C@H]1C=C[C@@H](NC(=O)c2cnccn2)[C@H](CO)O1)NCc1ccccc1F -1.5%, COCC(=O)Nc1ccc2c(c1)C(=O)N(C)C[C@H](OC)[C@@H](C)CN(C(=O)c1cnccn1)[C@H](C)CO2 -3.88%, CCCNC(=O)N(C)C[C@H]1Oc2cc(C3=CCCCC3)ccc2S(=O)(=O)N([C@H](C)CO)C[C@H]1C -6.45%, C/C=C/c1ccc([C@H]2[C@@H](CO)N(C(C)=O)[C@H]2CN(C)S(C)(=O)=O)cc1 -4.53%
